Results on 13 compounds are retold here after PubChem BioAssay (NCATS).

In one test the test system is CRL-7250. Nature of the test: Cytotoxic Profiling of Annotated Libraries Using Quantitative High-Throughput Screening (AID 1296008). Also: nearly all actives have a fitted effect of over 60% in size. As to max response: % is scaled to controls: 0 for no effect and ±100 for the full control effect. To be noted: Five cell lines viability, CellTiter-Glo ATP luminescence, 48-72 h; max response: active compounds read low. Summed up: (§1)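 Compounds were pin-transferred onto cells and incubated 48 or 72 hr at 37 degree Celsius, 95% humidity. CellTiter-Glo was added, plates sat 10 min at room temperature, then ATP-coupled luminescence was imaged as the viability read-out.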
In general terms: ATP-based viability assays read luminescence as a measure of living cells.

For a further test, the system named is HaCat. Described as above. Conditions: Five cell lines viability, CellTiter-Glo ATP luminescence, 48-72 h; max response: active compounds read low. Summed up:
as §1

A further test has as its system KB-3-1. The description is as above. Conditions: Five cell lines viability, CellTiter-Glo ATP luminescence, 48-72 h; max response: active compounds read low. Summed up: as §1
For another test, the system named is NIH3T3. Described as above. Conditions: Five cell lines viability, CellTiter-Glo ATP luminescence, 48-72 h; max response: active compounds read low. Summed up:
as §1

Another test relates to C33A. The test can be described thus: Primary qHTS to identify gynecologic anti-cancer compounds using libraries of approved drugs and bioactive compounds (AID 1345084). Also: % is scaled to controls: 0 for no effect and ±100 for the full control effect; nearly all actives have a fitted effect of over 55% in size. Conditions: Gynecologic cancer cell panel viability, ATPlite luminescence, 48 h; series mostly up to 57.5 µM. Summed up: (§2)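 Cells, 1,000 per well, were allowed to settle for 16 h at 37 C before compound addition. Five concentrations were tested for 48 h, and viability was read by ATPlite luminescence after 15 min at room temperature.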
Background: Quantitative high-throughput screening tests each substance at several concentrations.

The next test relates to CAOV3. The description is as above. Conditions: Gynecologic cancer cell panel viability, ATPlite luminescence, 48 h; series mostly up to 57.5 µM. Summed up:
as §2

Another test has as its system CASKI. Described as above. To be noted: Gynecologic cancer cell panel viability, ATPlite luminescence, 48 h; series mostly up to 57.5 µM. Summed up: as §2
The next test deals with HeLa. The test is described as above. To be noted: Gynecologic cancer cell panel viability, ATPlite luminescence, 48 h; series mostly up to 57.5 µM. Summed up:
as §2

The subject of a further test is JEG-3. The description is as above. Conditions: Gynecologic cancer cell panel viability, ATPlite luminescence, 48 h; series mostly up to 57.5 µM. Summed up:
as §2

A further test relates to OV90. Described as above. To be noted: Gynecologic cancer cell panel viability, ATPlite luminescence, 48 h; series mostly up to 57.5 µM. Summed up:
as §2

A further test deals with PA-1. Described as above. Conditions: Gynecologic cancer cell panel viability, ATPlite luminescence, 48 h; series mostly up to 57.5 µM. Summed up:
as §2

The next test concerns Es-2. Described as above. To be noted: Gynecologic cancer cell panel viability, ATPlite luminescence, 48 h; series mostly up to 57.5 µM. Summed up:
as §2

For the next test, the system named is Hek293T. The description is as above. To be noted: Gynecologic cancer cell panel viability, ATPlite luminescence, 48 h, control line for the selectivity index; series mostly up to 57.5 µM. Summed up: as §2
The test system of the next test is W2. The test can be described thus: qHTS profiling for inhibitors of Plasmodium falciparum proliferation (AID 504749). Also: potency is read from the fitted curve at half-maximal effect; nearly all actives have a fitted effect of over 60% in size. To be noted: P. falciparum in erythrocytes, SYBR Green DNA, 72 h; series mostly up to 28.7 µM. Summed up:
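Fluorescence of SYBR Green-bound parasite DNA, read at 485/535 nm, served as the growth measure. Infected erythrocytes were cultured with compound 72 h; artemisinin (0.29 uM) and DMSO wells defined the normalization range.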

Results filed as inconclusive are left out. Unmarked numbers belong to inactive results. Calls of active or inactive are those of the source. Calls follow the shape of the dose curve; as a rule, active = well fitted curve in the direction sought with a large enough effect; inconclusive = small, poorly fitted or top-dose-only effect, or another doubt; inactive = no such curve, though single readings can be large; an effect the other way counts as inactive or inconclusive.

Turning to `C=C1C(=O)O[C@@H]2/C=C(/C)[C@@H](OC(C)=O)C/C=C(\C)C[C@@H](OC(=O)/C(=C/CO)CO)[C@@H]12`, the figures for the max response with CRL-7250, with HaCat and with NIH3T3 were 3.05%, -3.88% and 0.581%, respectively. Besides, in the test on KB-3-1, the result was inactive. Further, the Potency entry in the test on C33A, in the test with CAOV3, with CASKI, with HeLa, in the test on JEG-3 and in the test with OV90 was “inactive” throughout. Also, the Potency result in the test with PA-1 is “inactive”.
For `COc1ccc(N2CCN(C(=O)c3cc4c(s3)-c3ccccc3S(=O)(=O)C4)CC2)cc1`, the max response with CRL-7250 is 4.26%; in the test on HaCat, 2.45%; with KB-3-1, -19.5%; in the test on NIH3T3, -22%. In addition, the Potency result with C33A, with CAOV3, with CASKI, with Es-2, in the test on HeLa and in the test on JEG-3 was “inactive” throughout. The Potency result in the test with OV90 and in the test on PA-1 was “inactive” each time.
In the case of `COc1ccc(CNCc2cccc3ccccc23)cc1`, the outcome in the test with CRL-7250 was inactive. Besides, the figures for the max response in the test on HaCat, in the test with KB-3-1 and with NIH3T3 were -12.6%, 3.07% and -4.32%, respectively. The Potency entry in the test on C33A, in the test with CAOV3, in the test with CASKI, with Es-2, with HeLa and with Hek293T was “inactive” each time. Further, the Potency entry with JEG-3 and with PA-1 was “inactive” in each case.
For the compound `CC(C)C[C@H](CO)Nc1nc(S[C@@H](C)c2ccccc2)nc2nc(N)sc12`, the figures for the max response with CRL-7250, in the test on HaCat and in the test with NIH3T3 were 1.1%, -4.79% and 2.79%, respectively. Further, the call with KB-3-1 was inactive. Also, the Potency entry in the test with C33A, with CAOV3, with CASKI, in the test on Es-2, in the test on HeLa and in the test on Hek293T was “inactive” in each case. The Potency result in the test with OV90 and in the test on PA-1 was “inactive” in each case.
As to `O=C(NCCN1CCN(c2cccc3c2OCCO3)CC1)c1ccc(F)cc1`, the max response in the test on CRL-7250 was 2.38%; with HaCat, -12.9%; in the test on KB-3-1, -10.3%; in the test with NIH3T3 it was 2.39%. Besides, the Potency result with C33A, with CAOV3, with CASKI, in the test with Es-2, in the test with HeLa and in the test with Hek293T was “inactive” throughout. Further, the Potency result in the test on JEG-3, in the test on OV90 and with PA-1 was “inactive” each time.
For the compound `C[C@@H]1CC[C@]2(C(=O)O)CC[C@]3(C)C(=CCC4[C@@]5(C)CC[C@H](O)[C@](C)(C(=O)O)C5CC[C@]43C)C2[C@]1(C)O` (stereo not given in full), the max response in the test on CRL-7250 was -2.08%; in the test on HaCat, 4.55%; with KB-3-1 it was 0.684%; with NIH3T3, -24.1%. For the same compound, the Potency entry with C33A, with CAOV3, in the test on CASKI, in the test with Es-2, with HeLa and with Hek293T was “inactive” in each case. Also, the Potency entry in the test on JEG-3, with OV90 and with PA-1 was “inactive” each time.
As to `CC(=O)O[C@@H]1CC2C(/C=C(\C)C(=O)[C@@]3(O)C[C@@H](C)[C@H](OC(=O)c4ccccc4)C3/C=C/1C)C2(C)C` (stereo not given in full), the outcome with CRL-7250 and with KB-3-1 was inactive. Besides, the max response in the test on HaCat is -1.64%; with NIH3T3 it was 1.35%. The Potency entry in the test on C33A, with CAOV3, with CASKI, in the test with Es-2, in the test with HeLa and in the test with Hek293T was “inactive” each time. For the same compound, the Potency entry in the test on JEG-3, in the test on OV90 and in the test with PA-1 was “inactive” throughout.
For the compound `COC1C(OC(=O)/C=C/C=C/C=C/C=C/C(=O)O)CCC2(CO2)C1C1(C)OC1CC=C(C)C` (stereo not given), the Potency in the test with W2 is 10.7 nM (active). Further, the max response is -15.2% with CRL-7250, -3.3% in the test on HaCat and 0.0729% in the test on NIH3T3. For the same compound, in the test on KB-3-1, the call was inactive. The Potency result in the test with C33A, in the test on CAOV3, with CASKI, with Es-2, in the test with HeLa and with Hek293T was “inactive” in each case. Moreover, the Potency entry in the test on JEG-3, in the test with OV90 and in the test with PA-1 was “inactive” throughout.
Take `O=C(Nc1ccccc1C(=O)NC1CCCCNC1=O)c1cc2ccccc2s1` (stereo not given): the compound was classed as inactive with CRL-7250. Moreover, the figures for the max response in the test on HaCat, in the test on KB-3-1 and in the test with NIH3T3 were 4.7%, -2.87% and 4.3%, respectively. Further, the Potency result in the test with C33A, in the test on CAOV3, with CASKI, in the test with Es-2, in the test with HeLa and in the test with Hek293T was “inactive” in each case. In addition, the Potency entry in the test with JEG-3, with OV90 and in the test with PA-1 was “inactive” each time.
On to `O=C(c1ccc(F)cc1)N1CCCC(c2nc(-c3ccc(F)cc3)no2)C1` (stereo not given), for which the max response in the test with CRL-7250 was -19.5%; in the test on HaCat it was -5.25%; in the test on KB-3-1, -21.6%; in the test on NIH3T3, -12.8%. Moreover, the Potency entry in the test on C33A, in the test on CAOV3, in the test with CASKI, with Es-2, in the test on HeLa and in the test with Hek293T was “inactive” throughout. Besides, the Potency entry with JEG-3, in the test on OV90 and in the test with PA-1 was “inactive” throughout.
Regarding `Cn1c(SCC(=O)N2CCC[C@H]2C(=O)Nc2ccccc2-c2ccccc2)nc2ccccc21`, the outcome with CRL-7250 was inactive. Besides, the max response with HaCat was -3.91%; in the test on KB-3-1 it was 7.08%; with NIH3T3 it was -3.15%. For the same compound, the Potency entry in the test on C33A, in the test on CAOV3, with CASKI, in the test with Es-2, with HeLa and in the test with Hek293T was “inactive” in each case. In addition, the Potency result in the test on JEG-3, in the test on OV90 and in the test with PA-1 was “inactive” in each case.
Regarding `COc1cc(NC(=O)c2cc(C3CC3)on2)c(OC)cc1Cl`, the max response in the test with CRL-7250 was -0.243%; in the test with HaCat, -5.44%; with KB-3-1, 7.13%; with NIH3T3, -5.84%. Moreover, the Potency result with C33A, with CAOV3, in the test on CASKI, with Es-2, with HeLa and in the test on Hek293T was “inactive” in each case. The Potency result with JEG-3, in the test with OV90 and in the test with PA-1 was “inactive” throughout.
On to `CC(C)CCNc1ncccc1C(=O)N1CCN(Cc2ccccc2)CC1`, for which the max response is -4.32% in the test with CRL-7250, 1.63% in the test on HaCat, 4.22% in the test with KB-3-1 and 2.66% in the test with NIH3T3. Besides, the Potency result in the test on C33A, with CAOV3, in the test on CASKI, in the test on Es-2, with HeLa and with Hek293T was “inactive” throughout. Moreover, the Potency result in the test on JEG-3, in the test with OV90 and in the test on PA-1 was “inactive” throughout.
